Values without a mark were called inactive.
Compound: C#CCNC(=O)CCSSCCC(=O)NCCc1ccc(C=O)c(C=O)c1
Assay: lysine labeling ratio R10:1 (500 µM / 50 µM probe), SILAC-ABPP in living cells; higher = lower intrinsic lysine reactivity toward the probe, active = 2 or less
Conditions: HeLa; probe concentrations 500 vs 50 µM
Summary of the method: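 R, given per lysine, is the filtered median high-probe/low-probe MS1 peptide ratio, with the median then taken across forward and reverse replicates. Cells were living SILAC light and heavy HeLa cells in PBS at room temperature, labelled with 50 µM or 500 µM of an alkyne-tagged, disulfide-linked lysine probe. The ceiling applied is 20.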

Sequence of UniProt Q15149 (Q15149 whole entry): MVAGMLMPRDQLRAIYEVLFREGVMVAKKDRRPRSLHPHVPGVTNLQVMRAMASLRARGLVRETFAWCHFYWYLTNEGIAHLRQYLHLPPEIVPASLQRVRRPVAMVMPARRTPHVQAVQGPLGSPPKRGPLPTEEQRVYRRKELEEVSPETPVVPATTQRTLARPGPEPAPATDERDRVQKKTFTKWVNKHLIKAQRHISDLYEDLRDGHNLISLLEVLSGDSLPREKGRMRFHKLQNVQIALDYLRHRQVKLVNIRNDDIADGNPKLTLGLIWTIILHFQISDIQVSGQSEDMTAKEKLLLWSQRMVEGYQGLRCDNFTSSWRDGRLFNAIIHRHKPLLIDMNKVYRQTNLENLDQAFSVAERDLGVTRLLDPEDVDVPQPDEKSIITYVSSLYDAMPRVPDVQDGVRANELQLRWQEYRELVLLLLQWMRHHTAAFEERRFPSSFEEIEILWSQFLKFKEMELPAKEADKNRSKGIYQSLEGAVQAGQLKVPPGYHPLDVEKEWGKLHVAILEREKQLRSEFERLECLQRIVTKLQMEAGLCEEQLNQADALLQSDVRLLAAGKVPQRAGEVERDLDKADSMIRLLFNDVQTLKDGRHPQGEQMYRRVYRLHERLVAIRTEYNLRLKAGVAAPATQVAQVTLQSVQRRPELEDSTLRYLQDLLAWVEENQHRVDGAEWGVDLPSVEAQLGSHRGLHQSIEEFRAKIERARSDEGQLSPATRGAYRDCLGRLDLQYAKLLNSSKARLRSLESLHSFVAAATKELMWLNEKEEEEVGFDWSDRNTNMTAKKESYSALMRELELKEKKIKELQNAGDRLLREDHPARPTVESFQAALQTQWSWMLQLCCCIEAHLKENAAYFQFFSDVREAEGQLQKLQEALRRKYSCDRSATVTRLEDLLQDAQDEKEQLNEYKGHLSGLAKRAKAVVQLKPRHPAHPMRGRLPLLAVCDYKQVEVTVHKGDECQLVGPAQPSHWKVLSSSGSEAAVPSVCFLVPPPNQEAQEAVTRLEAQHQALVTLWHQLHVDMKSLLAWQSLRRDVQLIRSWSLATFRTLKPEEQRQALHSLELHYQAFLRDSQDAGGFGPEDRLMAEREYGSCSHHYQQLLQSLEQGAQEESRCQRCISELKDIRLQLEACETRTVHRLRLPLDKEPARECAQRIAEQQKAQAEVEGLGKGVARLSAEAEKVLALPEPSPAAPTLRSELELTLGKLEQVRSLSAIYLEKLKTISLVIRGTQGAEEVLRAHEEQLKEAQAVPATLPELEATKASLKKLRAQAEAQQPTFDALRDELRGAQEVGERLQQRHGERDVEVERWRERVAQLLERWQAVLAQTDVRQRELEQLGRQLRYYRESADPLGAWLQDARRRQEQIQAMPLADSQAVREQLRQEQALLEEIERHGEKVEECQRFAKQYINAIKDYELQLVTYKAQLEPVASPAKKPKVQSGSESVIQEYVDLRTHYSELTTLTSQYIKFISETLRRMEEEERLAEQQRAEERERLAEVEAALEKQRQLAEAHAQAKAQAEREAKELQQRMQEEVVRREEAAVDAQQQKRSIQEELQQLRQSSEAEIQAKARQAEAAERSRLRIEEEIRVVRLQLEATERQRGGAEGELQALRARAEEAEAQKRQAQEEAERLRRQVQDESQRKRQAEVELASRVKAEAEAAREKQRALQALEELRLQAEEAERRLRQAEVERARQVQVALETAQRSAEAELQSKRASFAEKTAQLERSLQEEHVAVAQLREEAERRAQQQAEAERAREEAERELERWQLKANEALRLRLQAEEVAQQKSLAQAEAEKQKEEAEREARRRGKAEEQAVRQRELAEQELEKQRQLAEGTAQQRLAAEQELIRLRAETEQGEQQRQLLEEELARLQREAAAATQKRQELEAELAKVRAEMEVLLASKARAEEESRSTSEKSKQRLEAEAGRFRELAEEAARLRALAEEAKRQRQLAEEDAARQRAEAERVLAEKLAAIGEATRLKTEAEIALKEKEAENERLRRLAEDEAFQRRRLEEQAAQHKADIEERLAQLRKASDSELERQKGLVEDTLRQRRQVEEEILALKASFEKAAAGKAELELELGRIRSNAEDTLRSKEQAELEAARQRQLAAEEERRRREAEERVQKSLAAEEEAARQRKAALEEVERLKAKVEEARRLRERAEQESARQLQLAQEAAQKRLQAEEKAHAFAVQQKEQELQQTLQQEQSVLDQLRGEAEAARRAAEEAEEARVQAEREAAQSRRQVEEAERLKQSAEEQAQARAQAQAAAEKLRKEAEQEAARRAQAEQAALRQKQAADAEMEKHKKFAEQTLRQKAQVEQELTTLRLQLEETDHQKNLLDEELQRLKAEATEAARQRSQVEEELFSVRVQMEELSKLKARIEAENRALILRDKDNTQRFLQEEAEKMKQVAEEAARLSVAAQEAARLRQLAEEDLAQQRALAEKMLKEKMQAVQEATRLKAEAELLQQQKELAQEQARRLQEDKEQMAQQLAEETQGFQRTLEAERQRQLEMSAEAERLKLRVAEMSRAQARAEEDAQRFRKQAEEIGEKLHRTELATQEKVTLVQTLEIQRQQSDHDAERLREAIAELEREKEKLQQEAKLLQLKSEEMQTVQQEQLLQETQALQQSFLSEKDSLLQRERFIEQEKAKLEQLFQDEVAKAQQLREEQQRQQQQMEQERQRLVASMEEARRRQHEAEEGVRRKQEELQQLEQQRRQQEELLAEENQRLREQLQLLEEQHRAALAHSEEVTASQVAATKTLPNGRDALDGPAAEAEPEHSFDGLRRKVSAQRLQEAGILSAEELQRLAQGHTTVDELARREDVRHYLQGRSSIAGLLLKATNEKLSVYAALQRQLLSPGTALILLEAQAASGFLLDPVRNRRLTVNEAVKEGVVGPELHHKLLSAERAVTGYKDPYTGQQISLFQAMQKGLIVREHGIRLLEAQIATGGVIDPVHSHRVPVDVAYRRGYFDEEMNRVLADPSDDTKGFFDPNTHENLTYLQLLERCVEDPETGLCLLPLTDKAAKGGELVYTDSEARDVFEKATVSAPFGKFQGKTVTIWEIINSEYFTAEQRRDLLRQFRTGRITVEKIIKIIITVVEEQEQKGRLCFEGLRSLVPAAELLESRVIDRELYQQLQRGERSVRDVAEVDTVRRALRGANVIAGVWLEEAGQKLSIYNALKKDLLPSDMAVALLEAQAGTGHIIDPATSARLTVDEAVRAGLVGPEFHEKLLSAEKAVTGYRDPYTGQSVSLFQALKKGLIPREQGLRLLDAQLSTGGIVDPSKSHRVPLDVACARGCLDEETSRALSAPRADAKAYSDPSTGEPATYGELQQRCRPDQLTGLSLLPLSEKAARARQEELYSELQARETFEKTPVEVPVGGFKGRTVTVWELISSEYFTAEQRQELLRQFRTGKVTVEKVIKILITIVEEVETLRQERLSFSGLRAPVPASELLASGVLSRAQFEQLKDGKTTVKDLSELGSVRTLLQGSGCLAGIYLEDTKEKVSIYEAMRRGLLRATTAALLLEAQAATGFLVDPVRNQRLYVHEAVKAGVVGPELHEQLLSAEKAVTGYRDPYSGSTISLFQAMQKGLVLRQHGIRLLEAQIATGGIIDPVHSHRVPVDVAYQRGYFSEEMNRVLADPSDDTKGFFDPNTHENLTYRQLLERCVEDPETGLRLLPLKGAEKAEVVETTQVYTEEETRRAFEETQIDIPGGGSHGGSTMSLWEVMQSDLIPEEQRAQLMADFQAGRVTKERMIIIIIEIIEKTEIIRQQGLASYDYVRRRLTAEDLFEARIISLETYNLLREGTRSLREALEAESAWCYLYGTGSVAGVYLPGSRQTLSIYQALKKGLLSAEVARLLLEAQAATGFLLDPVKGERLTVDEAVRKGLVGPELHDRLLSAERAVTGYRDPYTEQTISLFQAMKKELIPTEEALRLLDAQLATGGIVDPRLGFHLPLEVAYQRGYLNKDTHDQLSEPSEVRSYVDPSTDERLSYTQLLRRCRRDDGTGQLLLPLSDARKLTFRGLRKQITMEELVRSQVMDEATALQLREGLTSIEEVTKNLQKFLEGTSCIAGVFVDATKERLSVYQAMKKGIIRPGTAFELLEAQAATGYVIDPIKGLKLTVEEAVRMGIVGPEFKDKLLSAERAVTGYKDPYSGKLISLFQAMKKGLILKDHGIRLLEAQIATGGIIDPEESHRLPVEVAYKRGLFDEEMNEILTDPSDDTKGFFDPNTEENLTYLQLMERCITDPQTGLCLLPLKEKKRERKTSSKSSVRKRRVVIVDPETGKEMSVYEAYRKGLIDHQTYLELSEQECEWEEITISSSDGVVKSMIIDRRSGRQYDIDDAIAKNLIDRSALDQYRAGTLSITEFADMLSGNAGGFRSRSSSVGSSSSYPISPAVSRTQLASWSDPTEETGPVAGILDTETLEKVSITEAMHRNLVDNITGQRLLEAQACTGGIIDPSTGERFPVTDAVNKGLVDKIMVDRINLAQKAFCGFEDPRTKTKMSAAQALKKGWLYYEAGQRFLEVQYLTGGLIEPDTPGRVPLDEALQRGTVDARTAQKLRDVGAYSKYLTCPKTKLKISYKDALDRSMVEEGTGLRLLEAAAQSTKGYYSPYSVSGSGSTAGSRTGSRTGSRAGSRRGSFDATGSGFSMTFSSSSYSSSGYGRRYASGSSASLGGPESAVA
Sequence of UniProt P60228 (P60228 whole entry): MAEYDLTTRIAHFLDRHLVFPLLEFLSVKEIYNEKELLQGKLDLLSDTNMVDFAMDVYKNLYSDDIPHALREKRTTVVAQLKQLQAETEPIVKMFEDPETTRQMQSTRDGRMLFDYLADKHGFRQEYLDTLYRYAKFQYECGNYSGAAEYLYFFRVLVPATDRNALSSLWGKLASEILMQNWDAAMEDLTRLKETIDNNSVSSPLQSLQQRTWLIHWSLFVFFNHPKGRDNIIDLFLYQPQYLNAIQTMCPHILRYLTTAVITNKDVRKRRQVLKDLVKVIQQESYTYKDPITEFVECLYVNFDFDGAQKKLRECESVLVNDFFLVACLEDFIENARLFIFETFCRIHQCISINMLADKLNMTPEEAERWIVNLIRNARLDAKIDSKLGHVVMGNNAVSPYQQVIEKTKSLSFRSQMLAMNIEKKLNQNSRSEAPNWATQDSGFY

Target | lysine labeling ratio R10:1
CPM (lysine site: K338) (UniProt P14384) | 4.51
ACTR3 (lysine site: K42) (UniProt P61158) | 1.04 (active)
UniProt O60462 (lysine site: K755) | 2.55
UniProt P14618 (lysine site: K270) | 1.75 (active)
FLNA (lysine site: K1491) (UniProt P21333) | 2.1
VIM (lysine site: K439) (UniProt P08670) | 8.7
UniProt P05787 (lysine site: K472) | 2.67
CNN2 (lysine site: K30) (UniProt Q99439) | 4.32
FAT1 (lysine site: K894) (UniProt Q14517) | 2.53
UniProt Q15149 (lysine site: K2037) | 1.95 (active)
KRT18 (lysine site: K167) (UniProt P05783) | 10.7
RAB13 (lysine site: K107) (UniProt P51153) | 0.523 (active)
PGK1 (lysine site: K323) (UniProt P00558) | 5.55
FLNB (lysine site: K1425) (UniProt O75369) | 3.67
UniProt P04439 (lysine site: K92) | 3.31
TF (lysine site: K134) (UniProt P02787) | 2.36
UniProt P60228 (lysine site: K409) | 2.54
ACTN1 (lysine site: K492) (UniProt P12814) | 0.906 (active)
IQGAP1 (lysine site: K1389) (UniProt P46940) | 5.25
GPC1 (lysine site: K347) (UniProt P35052) | 4.46

Target | lysine labeling ratio R10:1
EFNB2 (lysine site: K163) (UniProt P52799) | 1.53 (active)
VASN (lysine site: K133) (UniProt Q6EMK4) | 4.74
CD109 (lysine site: K1018) (UniProt Q6YHK3) | 1.99 (active)
PLOD2 (lysine site: K89) (UniProt O00469) | 1.37 (active)
VCL (lysine site: K778) (UniProt P18206) | 1.11 (active)
UniProt P01893 (lysine site: K210) | 2.51
UniProt P63000 (lysine site: K153) | 2.29
RPS19 (lysine site: K77) (UniProt P39019) | 2.89
LAMB1 (lysine site: K1579) (UniProt P07942) | 2.82
UniProt P62899 (lysine site: K75) | 2.92
ITGAV (lysine site: K533) (UniProt P06756) | 1.58 (active)
UniProt Q9HDC9 (lysine site: K356) | 2.37
RPL5 (lysine site: K283) (UniProt P46777) | 1.68 (active)
ANXA3 (lysine site: K184) (UniProt P12429) | 1.13 (active)
LMO7 (lysine site: K794) (UniProt Q8WWI1) | 2.02
MYH9 (lysine site: K613) (UniProt P35579) | 1.78 (active)
TPI1 (lysine site: K188) (UniProt P60174) | 4.28
RPL3 (lysine site: K155) (UniProt P39023) | 0.69 (active)
UniProt Q8WXI7 (lysine site: K12412) | 1.99 (active)
UniProt Q15149 (lysine site: K4140) | 3.87

Reference: the supplement of paper PMC11001985
